Results reported in the supplement of paper PMC10849652.
Of roughly 8,800 targets only a part is listed; those with a hit were picked by preference. About 0.5% of all pairs of compound and target were hits. A number with no mark means an inactive call.

Tests used:
Test in all cases: log2 fold change, soluble protein after heating vs DMSO (PISA); higher = thermal stabilisation; K562 lysate, 10 uM; active = over 0.2 and 3.5 SD of the protein, either way, in both replicates (recomputed)
alvocidib = compound: CN1CC[C@H](c2c(O)cc(O)c3c(=O)cc(-c4ccccc4Cl)oc23)[C@H](O)C1 [alvocidib]
In short: (§1)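 Pellets of K562 cells were dounce-homogenised in PBS pH 7.4 with 1 mM MgCl2, and the crude extract was held at 1 mg/mL protein for a 30 min treatment with 10 μM compound. Aliquots were heated for 3 min over 48°C-58°C and pooled before NP-40 was added to 0.5% at 4°C. The supernatant from 21,000xg for 90 min was quantified by TMTpro 16plex LC-MS/MS with channel sums equalised. Values are reported from duplicates as log-two fold change in thermal stability relative to solvent controls.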

Tubastatin A = compound: CN1CCc2c(c3ccccc3n2Cc2ccc(C(=O)NO)cc2)C1 [Tubastatin A]
In short: as §1

[1] = compound: CNC(=O)C1=CC=CC=C1NC2=NC(=NC=C2Cl)NC3=C(C=C(C=C3)N4CCOCC4)OC
In short: as §1

defactinib = compound: CNC(=O)c1ccc(Nc2ncc(C(F)(F)F)c(NCc3nccnc3N(C)S(C)(=O)=O)n2)cc1 [defactinib]
In short: as §1

[2] = compound: CNc1nc(-c2ccc3c(N)n[nH]c3c2)cc(N2C[C@@H](C(=O)NC3CCCCC3)CC[C@H]2C)n1
In short: as §1

encorafenib = compound: COC(=O)N[C@@H](C)CNc1nccc(-c2cn(C(C)C)nc2-c2cc(Cl)cc(NS(C)(=O)=O)c2F)n1 [encorafenib]
In short: as §1

[3] = compound: COC(=O)[C@H](CCSC)NC(=O)C1=C(C=C(C=C1)NC[C@H](CS)N)C2=CC=CC=C2
In short: as §1

alisertib = compound: COc1cc(Nc2ncc3c(n2)-c2ccc(Cl)cc2C(c2c(F)cccc2OC)=NC3)ccc1C(=O)O [alisertib]
In short: as §1

[4] = compound: COc1cc2nc(-c3cc(F)ccc3O)nc(N[C@@H]3CNC[C@H]3C(C)(C)O)c2cc1OC
In short: as §1

gefitinib = compound: COc1cc2ncnc(Nc3ccc(F)c(Cl)c3)c2cc1OCCCN1CCOCC1 [gefitinib]
In short: as §1

lapatinib = compound: CS(=O)(=O)CCNCc1ccc(-c2ccc3ncnc(Nc4ccc(OCc5cccc(F)c5)c(Cl)c4)c3c2)o1 [lapatinib]
In short: as §1

pictilisib = compound: CS(=O)(=O)N1CCN(Cc2cc3nc(-c4cccc5[nH]ncc45)nc(N4CCOCC4)c3s2)CC1 [pictilisib]
In short: as §1

crizotinib = compound: C[C@@H](Oc1cc(-c2cnn(C3CCNCC3)c2)cnc1N)c1c(Cl)ccc(F)c1Cl [crizotinib]
In short: as §1

[5] = compound: C[C@H](C1=CC=C(C=C1)C(=O)NC2=C3C=CNC3=NC=C2)N
In short: as §1

duvelisib = compound: C[C@H](Nc1ncnc2nc[nH]c12)c1cc2cccc(Cl)c2c(=O)n1-c1ccccc1 [duvelisib]
In short: as §1

gandotinib = compound: Cc1cc(Nc2cc(CN3CCOCC3)c3nc(C)c(Cc4ccc(Cl)cc4F)n3n2)n[nH]1 [gandotinib]
In short: as §1

tozasertib = compound: Cc1cc(Nc2cc(N3CCN(C)CC3)nc(Sc3ccc(NC(=O)C4CC4)cc3)n2)n[nH]1 [tozasertib]
In short: as §1

doramapimod = compound: Cc1ccc(-n2nc(C(C)(C)C)cc2NC(=O)Nc2ccc(OCCN3CCOCC3)c3ccccc23)cc1 [doramapimod]
In short: as §1

bafetinib = compound: Cc1ccc(NC(=O)c2ccc(CN3CC[C@H](N(C)C)C3)c(C(F)(F)F)c2)cc1Nc1nccc(-c2cncnc2)n1 [bafetinib]
In short: as §1

[6] = compound: Cc1cccc(CC(=O)N2CCc3c2ccc(-c2cn(C)c4ncnc(N)c24)c3F)n1
In short: as §1

Chain of UniProt P53350 (P53350 whole entry, looked up): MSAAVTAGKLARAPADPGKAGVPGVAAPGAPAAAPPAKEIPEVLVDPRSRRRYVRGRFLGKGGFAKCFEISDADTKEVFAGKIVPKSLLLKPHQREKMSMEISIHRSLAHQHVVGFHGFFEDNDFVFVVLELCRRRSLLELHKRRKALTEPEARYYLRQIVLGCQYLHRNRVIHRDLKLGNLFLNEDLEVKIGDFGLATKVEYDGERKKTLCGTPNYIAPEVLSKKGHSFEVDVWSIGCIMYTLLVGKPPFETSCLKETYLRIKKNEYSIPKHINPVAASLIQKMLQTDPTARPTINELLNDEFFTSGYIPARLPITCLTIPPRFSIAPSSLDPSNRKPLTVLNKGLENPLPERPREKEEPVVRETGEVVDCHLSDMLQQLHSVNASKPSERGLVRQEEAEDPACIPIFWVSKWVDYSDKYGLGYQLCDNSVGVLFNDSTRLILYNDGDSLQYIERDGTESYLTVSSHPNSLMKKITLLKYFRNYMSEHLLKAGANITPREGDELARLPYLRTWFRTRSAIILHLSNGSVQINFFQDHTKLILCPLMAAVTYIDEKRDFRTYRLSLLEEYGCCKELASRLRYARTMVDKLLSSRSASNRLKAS
Chain of UniProt Q9NVU0 (Q9NVU0 whole entry, looked up): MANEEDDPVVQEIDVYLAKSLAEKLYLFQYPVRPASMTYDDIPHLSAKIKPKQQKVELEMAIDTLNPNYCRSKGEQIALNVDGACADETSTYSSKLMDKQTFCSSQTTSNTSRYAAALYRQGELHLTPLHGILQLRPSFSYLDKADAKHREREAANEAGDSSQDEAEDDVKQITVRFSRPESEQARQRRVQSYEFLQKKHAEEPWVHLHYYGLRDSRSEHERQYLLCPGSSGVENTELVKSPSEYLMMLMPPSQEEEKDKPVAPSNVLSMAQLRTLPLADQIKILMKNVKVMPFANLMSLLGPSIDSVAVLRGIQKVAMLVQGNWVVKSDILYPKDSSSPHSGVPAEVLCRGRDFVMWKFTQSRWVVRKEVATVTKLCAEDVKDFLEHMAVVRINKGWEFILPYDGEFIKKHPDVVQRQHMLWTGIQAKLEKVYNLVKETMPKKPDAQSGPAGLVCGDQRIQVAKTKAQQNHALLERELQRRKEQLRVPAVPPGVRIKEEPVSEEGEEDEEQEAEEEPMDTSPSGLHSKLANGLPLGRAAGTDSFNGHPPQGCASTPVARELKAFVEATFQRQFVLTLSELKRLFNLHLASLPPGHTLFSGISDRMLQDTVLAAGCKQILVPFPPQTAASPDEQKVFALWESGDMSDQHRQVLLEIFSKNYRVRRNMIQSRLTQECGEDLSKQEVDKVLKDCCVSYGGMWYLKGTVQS
Chain of UniProt Q9H0N5 (Q9H0N5 whole entry, looked up): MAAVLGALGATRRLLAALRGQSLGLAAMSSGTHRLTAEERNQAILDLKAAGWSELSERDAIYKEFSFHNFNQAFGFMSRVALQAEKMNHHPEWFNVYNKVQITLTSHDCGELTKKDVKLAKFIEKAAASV
Chain of UniProt Q96I23 (Q96I23 whole entry, looked up): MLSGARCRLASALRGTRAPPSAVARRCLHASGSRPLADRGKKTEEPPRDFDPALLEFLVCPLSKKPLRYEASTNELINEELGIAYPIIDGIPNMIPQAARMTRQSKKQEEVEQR
Chain of UniProt Q16877 (Q16877 whole entry, looked up): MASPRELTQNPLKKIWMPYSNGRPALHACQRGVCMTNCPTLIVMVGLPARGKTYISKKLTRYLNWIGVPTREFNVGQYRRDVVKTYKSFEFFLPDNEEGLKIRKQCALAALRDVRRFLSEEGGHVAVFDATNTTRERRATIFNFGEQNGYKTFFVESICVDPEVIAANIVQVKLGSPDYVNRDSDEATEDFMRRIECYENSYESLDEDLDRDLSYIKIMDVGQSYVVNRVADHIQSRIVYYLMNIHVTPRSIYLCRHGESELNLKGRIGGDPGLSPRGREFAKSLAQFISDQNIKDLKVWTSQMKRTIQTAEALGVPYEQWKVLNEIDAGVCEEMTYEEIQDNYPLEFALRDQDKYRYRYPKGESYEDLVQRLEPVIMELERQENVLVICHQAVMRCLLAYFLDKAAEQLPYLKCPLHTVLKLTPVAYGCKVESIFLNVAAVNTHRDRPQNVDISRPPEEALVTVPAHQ
Chain of UniProt P53609 (P53609 whole entry, looked up): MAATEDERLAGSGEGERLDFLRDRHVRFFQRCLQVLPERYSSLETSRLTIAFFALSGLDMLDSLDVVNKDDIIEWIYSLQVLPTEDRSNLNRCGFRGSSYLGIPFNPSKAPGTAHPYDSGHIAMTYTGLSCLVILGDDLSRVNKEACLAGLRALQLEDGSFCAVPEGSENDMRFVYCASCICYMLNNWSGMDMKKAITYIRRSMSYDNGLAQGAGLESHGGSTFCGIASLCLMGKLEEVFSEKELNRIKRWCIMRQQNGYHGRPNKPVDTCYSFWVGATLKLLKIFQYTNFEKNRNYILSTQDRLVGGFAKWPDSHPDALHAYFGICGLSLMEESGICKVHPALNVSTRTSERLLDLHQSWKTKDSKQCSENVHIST
Chain of UniProt P46019 (P46019 whole entry, looked up): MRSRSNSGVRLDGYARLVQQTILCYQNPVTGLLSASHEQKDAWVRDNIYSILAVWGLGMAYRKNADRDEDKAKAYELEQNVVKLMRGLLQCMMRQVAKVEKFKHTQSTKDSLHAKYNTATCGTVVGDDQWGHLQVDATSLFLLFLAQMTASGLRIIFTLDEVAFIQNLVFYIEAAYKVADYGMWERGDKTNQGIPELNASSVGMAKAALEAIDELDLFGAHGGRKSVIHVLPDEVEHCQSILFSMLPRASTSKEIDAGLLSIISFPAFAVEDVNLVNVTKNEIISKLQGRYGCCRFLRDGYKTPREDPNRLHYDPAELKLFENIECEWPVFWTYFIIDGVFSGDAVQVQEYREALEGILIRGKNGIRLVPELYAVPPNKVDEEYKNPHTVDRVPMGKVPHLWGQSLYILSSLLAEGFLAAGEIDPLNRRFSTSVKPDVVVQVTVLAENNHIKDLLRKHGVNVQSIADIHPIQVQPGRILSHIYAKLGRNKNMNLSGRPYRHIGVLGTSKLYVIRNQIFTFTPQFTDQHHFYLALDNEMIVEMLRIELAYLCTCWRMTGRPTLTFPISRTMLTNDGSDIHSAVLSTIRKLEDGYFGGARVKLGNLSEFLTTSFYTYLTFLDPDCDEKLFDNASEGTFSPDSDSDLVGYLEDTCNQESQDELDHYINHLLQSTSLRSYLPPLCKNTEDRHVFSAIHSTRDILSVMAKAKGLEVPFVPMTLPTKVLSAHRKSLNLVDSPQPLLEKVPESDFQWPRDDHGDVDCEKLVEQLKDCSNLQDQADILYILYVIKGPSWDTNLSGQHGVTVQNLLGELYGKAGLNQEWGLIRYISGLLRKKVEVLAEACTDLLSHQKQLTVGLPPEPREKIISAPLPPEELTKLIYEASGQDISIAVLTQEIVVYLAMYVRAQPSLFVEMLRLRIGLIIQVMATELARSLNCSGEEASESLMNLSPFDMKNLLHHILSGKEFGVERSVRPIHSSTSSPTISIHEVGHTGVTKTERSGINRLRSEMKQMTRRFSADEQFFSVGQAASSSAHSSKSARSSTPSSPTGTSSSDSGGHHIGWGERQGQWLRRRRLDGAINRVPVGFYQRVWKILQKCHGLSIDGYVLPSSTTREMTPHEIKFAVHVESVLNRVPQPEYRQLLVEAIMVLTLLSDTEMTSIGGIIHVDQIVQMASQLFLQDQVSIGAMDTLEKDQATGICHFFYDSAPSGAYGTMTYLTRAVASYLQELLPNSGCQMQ
Chain of UniProt P78356 (P78356 whole entry, looked up): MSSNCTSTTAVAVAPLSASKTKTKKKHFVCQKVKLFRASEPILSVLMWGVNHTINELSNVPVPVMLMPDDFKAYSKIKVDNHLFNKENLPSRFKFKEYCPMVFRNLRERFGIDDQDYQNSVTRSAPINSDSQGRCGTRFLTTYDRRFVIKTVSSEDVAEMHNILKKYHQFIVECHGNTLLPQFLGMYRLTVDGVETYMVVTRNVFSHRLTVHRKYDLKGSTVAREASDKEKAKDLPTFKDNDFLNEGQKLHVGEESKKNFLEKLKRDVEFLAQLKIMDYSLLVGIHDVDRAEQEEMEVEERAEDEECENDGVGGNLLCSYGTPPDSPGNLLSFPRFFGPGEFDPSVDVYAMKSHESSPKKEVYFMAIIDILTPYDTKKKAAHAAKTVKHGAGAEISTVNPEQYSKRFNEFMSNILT
Chain of UniProt Q96S99 (Q96S99 whole entry, looked up): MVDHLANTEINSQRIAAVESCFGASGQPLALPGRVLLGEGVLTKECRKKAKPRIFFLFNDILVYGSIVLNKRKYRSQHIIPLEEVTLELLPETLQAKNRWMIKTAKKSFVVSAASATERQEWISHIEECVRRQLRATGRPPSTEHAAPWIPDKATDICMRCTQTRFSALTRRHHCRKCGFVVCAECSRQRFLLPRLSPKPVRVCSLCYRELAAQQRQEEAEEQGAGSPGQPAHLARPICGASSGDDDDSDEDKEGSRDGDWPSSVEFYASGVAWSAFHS

Row | Target | log2 fold change (alvocidib) | log2 fold change (Tubastatin A) | log2 fold change [1] | log2 fold change (defactinib) | log2 fold change [2] | log2 fold change (encorafenib) | log2 fold change [3] | log2 fold change (alisertib) | log2 fold change [4] | log2 fold change (gefitinib) | log2 fold change (lapatinib) | log2 fold change (pictilisib) | log2 fold change (crizotinib) | log2 fold change [5] | log2 fold change (duvelisib) | log2 fold change (gandotinib) | log2 fold change (tozasertib) | log2 fold change (doramapimod) | log2 fold change (bafetinib) | log2 fold change [6]
1 | PLK1 (UniProt P53350) | 0.059 | -0.108 | -0.347 (active) | -0.268 | 0.006 | 0.097 | -0.034 | -0.003 | -0.023 | 0.003 | -0.024 | 0.013 | -0.179 | 0.168 | 0.043 | -0.088 | 0.003 | 0.03 | -0.019 | -0.055
2 | PHKA2 (UniProt P46019) | 0.064 | -0.084 | 0.265 (active) | -0.027 | 0.032 | -0.008 | 0.018 | -0.008 | 0.06 | -0.03 | -0.085 | -0.042 | 0.048 | 0.022 | -0.01 | -0.035 | -0.015 | 0.013 | -0.109 | -0.012
3 | PYURF (UniProt Q96I23) | 0.077 | 0.041 | 0.073 | 0.181 | 0.019 | 0.113 | 0.027 | 0.007 | -0.007 | -0.038 | 0.036 | -0.066 | 0.016 | 0.01 | 0.087 | -0.015 | -0.048 | 0.011 | 0.091 | 0.015
4 | PLEKHF1 (UniProt Q96S99) | -0.001 | -0.051 | 0.058 | -0.007 | -0.033 | -0.025 | -0.009 | -0.008 | -0.001 | 0.007 | -0.022 | -0.016 | -0.021 | -0.043 | 0.058 | 0.023 | 0.02 | 0.016 | 0.013 | 0.026
5 | PIP4K2B (UniProt P78356) | 0.223 (active) | 0.008 | -0.014 | 0.031 | -0.065 | 0.062 | -0.093 | -0.036 | -0.028 | 0.013 | 0.033 | 0.044 | -0.019 | 0.01 | 0.006 | 0.029 | -0.029 | -0.001 | 0.164 | -0.067
6 | PGGT1B (UniProt P53609) | 0.032 | 0.036 | -0.068 | 0.022 | -0.117 | -0.039 | 0.454 (active) | -0.011 | -0.032 | -0.021 | 0.013 | -0.012 | 0.01 | 0.013 | -0.019 | -0.158 | 0.083 | 0.047 | 0.076 | -0.074
7 | PCBD2 (UniProt Q9H0N5) | -0.124 | 0.012 | 0.01 | -0.045 | -0.059 | -0.008 | -0.039 | 0.058 | 0.031 | 0.071 | -0.014 | -0.009 | -0.051 | -0.228 (active) | 0.028 | 0.141 | 0.031 | 0.008 | -0.063 | 0.096
8 | POLR3E (UniProt Q9NVU0) | 0.011 | -0.08 | 0.009 | 0.02 | 0.009 | 0.004 | 0.104 | 0.024 | -0.003 | 0.009 | -0.014 | -0.001 | 0.003 | -0.001 | 0.01 | -0.028 | -0.011 | -0.001 | -0.018 | 0.013
9 | PFKFB4 (UniProt Q16877) | -0.03 | -0.009 | 0.029 | 0.011 | -0.027 | 0.02 | -0.019 | – | -0.016 | – | -0.008 | -0.061 | -0.034 | -0.027 | 0.011 | -0.044 | -0.012 | 0.009 | -0.003 | 0.039
